Reference: the supplement of paper PMC6897291

System: U-2932
Assay: growth inhibition by drug alone (1 - RLU/untreated control) (fraction); higher = stronger inhibition
Details: 177Lu-lilotomab satetraxetan 0 ug/ml
Description: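 U-2932 ABC-DLBCL cells were pretreated or not for 18 h with 1 ug/ml 177Lu-lilotomab satetraxetan (600 MBq/mg), washed and seeded (3000 cells/well) on 384-well plates pre-printed with the Selleck Cambridge Cancer Compound library. Viability was read by RealTime-Glo luminescence on days 3-6 after seeding. Effect = 1 - RLU/mean RLU of the 48 untreated no-drug control wells per plate; Bliss score = (M-E)/(1-Fa), with E the expected Bliss-additive effect.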

SMILES	growth inhibition by drug alone (10 nM, time (day): 3)	growth inhibition by drug alone (10 nM, time (day): 4)	growth inhibition by drug alone (10 nM, time (day): 5)	growth inhibition by drug alone (10 nM, time (day): 6)	growth inhibition by drug alone (1000 nM, time (day): 3)	growth inhibition by drug alone (1000 nM, time (day): 4)	growth inhibition by drug alone (1000 nM, time (day): 5)	growth inhibition by drug alone (1000 nM, time (day): 6)
CC(C)c1onc(-c2c(Cl)cccc2Cl)c1COc1ccc(/C=C/c2cccc(C(=O)O)c2)c(Cl)c1	0.0964	0.0881	0.0536	0.0511	-0.008	0.0242	-0.0241	-0.208
O=C(Nc1ccc(OC(F)(F)F)cc1)c1sccc1NCc1ccnc2ccccc12	0.0561	-0.00441	-0.0537	-0.177	0.00246	-0.0266	-0.0424	-0.000118
N#CCNC(=O)c1ccc(-c2ccnc(Nc3ccc(N4CCOCC4)cc3)n2)cc1	-0.0265	-0.0512	-0.0373	0.104	-0.161	-0.159	-0.134	0.0156
CC(=O)O[C@H]1C(=O)[C@@]2(C)[C@H]([C@H](OC(=O)c3ccccc3)[C@]3(O)C[C@H](OC(=O)[C@H](O)[C@@H](NC(=O)c4ccccc4)c4ccccc4)C(C)=C1C3(C)C)[C@]1(OC(C)=O)CO[C@@H]1C[C@@H]2O [Paclitaxel (Taxol)]	0.806	0.808	0.794	0.778	0.955	0.969	0.977	0.983
CCN(CC)CCOc1ccc(Nc2ncc3cc(-c4c(Cl)cccc4Cl)c(=O)n(C)c3n2)cc1	0.107	0.071	0.00536	-0.00834	0.719	0.785	0.78	0.774
